Results from PubChem BioAssay (EPA / NIEHS).
The source made the active and inactive calls. The calls were made as follows: active = hit-call score of the fitted dose curve at least 0.9, where 1 is the maximum; inactive = score below 0.9.

Columns and labels:
[1] = CEETOX_H295R_ANDR: CeeTox H295R High-throughput Steroidogenesis Assay for Androstenedione (ANDR) (AID 2283436); conditions: actives raise or lower the signal;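 also: human H295R adrenal cells exposed for 48 h with androstenedione measured in medium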
Outline: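 Steroidogenesis in H295R adrenal cells after 48 h dosing; androstenedione quantified by LC-MS/MS, with DMSO as negative control and baseline for bidirectional curve fitting.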

[2] = CEETOX_H295R_CORTIC: CeeTox H295R High-throughput Steroidogenesis Assay for Corticosterone (CORTIC) (AID 2283437); conditions: actives raise or lower the signal;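 also: corticosterone secreted into medium quantified by mass spectrometry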
Outline: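 Steps: seed H295R, adhere overnight; 10 uM forskolin 48 h; replace with chemical (0.1% DMSO) 48 h; extract medium with MTBE; quantify corticosterone by HPLC-MS/MS; score bidirectionally vs DMSO.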

[3] = CEETOX_H295R_CORTISOL: CeeTox H295R High-throughput Steroidogenesis Assay for Cortisol (AID 2283438); conditions: actives raise or lower the signal;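 also: cortisol secreted into medium quantified by LC-MS/MS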
Outline: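 Read-out: cortisol in culture medium by reverse-phase C18 HPLC with ESI-positive tandem MS, after MTBE liquid-liquid extraction. Cells: human adrenal H295R, forskolin-primed (10 uM, 48 h) before 48 h chemical exposure in 0.1% DMSO.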

[4] = CEETOX_H295R_DOC: CeeTox H295R High-throughput Steroidogenesis Assay for DOC (AID 2283439); conditions: actives raise or lower the signal
Outline: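 Human adrenocortical H295R cells, passages up to 10, received 10 uM forskolin for 48 h before chemical addition. After another 48 h exposure in 0.1% DMSO, secreted DOC was measured by LC-MS/MS, with gain or loss fitted against DMSO controls.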

[5] = CEETOX_H295R_PROG: CeeTox H295R High-throughput Steroidogenesis Assay for Progesterone (PROG) (AID 2283442); conditions: actives raise or lower the signal
Outline: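 Measured analyte is progesterone secreted by H295R cells at 48 h of chemical treatment, following 10 uM forskolin priming. Quantitation used HPLC-MS/MS against a 7-point standard curve; cytotoxicity was checked by MTT absorbance.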

[6] = read-out: Tumor necrosis factor receptor superfamily member 6 (Homo sapiens) (UniProt P25445); test: LTEA_HepaRG_FAS: Life Technologies and Expression Analysis (LTEA) Assay for Fas cell surface death receptor (FAS) using HepaRG (AID 2283447); conditions: mRNA level, 48 h; actives raise or lower the signal
Outline: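 Differentiated human HepaRG cells, pre-cultured 48 h, were exposed in duplicate for 48 h to 8-point half-log concentrations (top 100 uM, 0.5% DMSO) in serum-free induction medium; FAS mRNA measured by qRT-PCR, normalized to ACTB/GAPDH/POLR2A, bidirectional fit versus DMSO.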

[7] = read-out: Fatty acid synthase (Homo sapiens) (UniProt P49327); test: LTEA_HepaRG_FASN: Life Technologies and Expression Analysis (LTEA) Assay for Fatty Acid Synthase (FASN) using HepaRG (AID 2283448); conditions: mRNA level, 48 h; actives raise or lower the signal
Outline: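 HepaRG, 48 h exposure, 8-pt half-log series top 100 uM, 0.5% DMSO vehicle, duplicates. Readout: FASN transcript by Fluidigm qRT-PCR; housekeeping-normalized; bidirectional curve fit vs DMSO baseline.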

[8] = read-out: Cyclin D2 (CCND2), CCND2 (gene 894); test: LTEA_HepaRG_CCND2: Life Technologies and Expression Analysis (LTEA) Assay for Cyclin D2 (CCND2) using HepaRG (AID 2283449); conditions: mRNA level, 48 h; actives raise or lower the signal;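 also: CCND2 transcript measured by TaqMan qRT-PCR and normalised to three housekeeping genes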
Outline: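 In this HepaRG study, an eight-point concentration series (max 100 uM, 0.5% DMSO) is applied for 48 h. CCND2 mRNA change is derived by qRT-PCR normalised to ACTB, GAPDH and POLR2A.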

[9] = read-out: Cyclin Dependent Kinase Inhibitor 1A (CDKN1A), CDKN1A (gene 1026); test: LTEA_HepaRG_CDKN1A: Life Technologies and Expression Analysis (LTEA) Assay for Cyclin Dependent Kinase Inhibitor 1A (CDKN1A) using HepaRG (AID 2283450); conditions: mRNA level, 48 h; actives raise or lower the signal
Outline: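 Gain or loss of CDKN1A transcript is scored by bidirectional fitting against 0.5% DMSO vehicle. Human HepaRG cultures receive chemicals for 48 h across an 8-point series peaking at 100 uM; expression comes from qRT-PCR.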

[10] = read-out: catalase (CAT), CAT (gene 847); test: LTEA_HepaRG_CAT: Life Technologies and Expression Analysis (LTEA) Assay for catalase (CAT) using HepaRG (AID 2283452); conditions: mRNA level, 48 h; actives raise or lower the signal;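 as to AC50: TaqMan qRT-PCR signal normalized to ACTB GAPDH and POLR2A housekeeping genes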
Outline: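 Differentiated HepaRG cells in serum-free induction medium were dosed 48 h in duplicate, eight half-log concentrations from 100 uM in 0.5% DMSO. Transcript measured by TaqMan qRT-PCR, normalised to ACTB/GAPDH/POLR2A, fitted bidirectionally against DMSO.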

[11] = read-out: flavin-containing dimethylaniline monooxygenases 3 (FMO3), FMO3 (gene 2328); test: LTEA_HepaRG_FMO3: Life Technologies and Expression Analysis (LTEA) Assay for flavin-containing dimethylaniline monooxygenases 3 (FMO3) using HepaRG (AID 2283453); conditions: mRNA level, 48 h; actives raise or lower the signal;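 as to AC50: FMO3 transcript by TaqMan qRT-PCR normalized to ACTB GAPDH and POLR2A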
Outline: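 Eight-point concentration-response in serum-free HepaRG cultures (top 100 uM, 0.5% DMSO, 48 h). Read-out: FMO3 mRNA level normalized to three endogenous control genes, fitted bidirectionally versus vehicle.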

[12] = read-out: Cytochrome P450 (CYP1A1), CYP1A1 (gene 1543); test: LTEA_HepaRG_CYP1A1: Life Technologies and Expression Analysis (LTEA) Assay for Cytochrome P450 (CYP1A1) using HepaRG (AID 2283454); conditions: mRNA level, 48 h; actives raise or lower the signal
Outline: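 Using HepaRG cultures with 0.5% DMSO as vehicle, eight-concentration exposures (max 100 uM) lasted 48 h. Transcript levels were measured by TaqMan qRT-PCR and normalized to ACTB, GAPDH and POLR2A.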

[13] = read-out: CFLAR gene, CFLAR (gene 8837); test: LTEA_HepaRG_CFLAR: Life Technologies and Expression Analysis (LTEA) Assay for CFLAR gene using HepaRG (AID 2283455); conditions: mRNA level, 48 h; actives raise or lower the signal
Outline: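 Gain- or loss-of-signal changes in CFLAR transcript were fitted bidirectionally relative to 0.5% DMSO. Cells (HepaRG, duplicate wells) were dosed for 48 h across eight half-log concentrations topping at 100 uM; quantitation by TaqMan qRT-PCR.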

[14] = read-out: Forkhead box O1 (FOXO1), FOXO1 (gene 2308); test: LTEA_HepaRG_FOXO1: Life Technologies and Expression Analysis (LTEA) Assay for Forkhead box O1 (FOXO1) using HepaRG (AID 2283456); conditions: mRNA level, 48 h; actives raise or lower the signal
Outline: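 Using one lot of HepaRG hepatic cells kept in 0.5% DMSO, the team applied test chemicals in duplicate, half-log dilutions from 100 uM, for 48 h. Expression, normalised to ACTB/GAPDH/POLR2A, was compared with vehicle in either direction.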

[15] = CEETOX_H295R_TESTO: CeeTox H295R High-throughput Steroidogenesis Assay for Testosterone (TESTO) (AID 2283457); conditions: actives raise or lower the signal
Outline: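 Steroidogenesis in H295R cells following OECD 456 with minor changes; 48 h exposure. Medium testosterone by HPLC-MS/MS, DMSO as baseline, with MTT viability run in parallel.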

[16] = read-out: growth arrest and DNA damage 45 (GADD45A), GADD45A (gene 1647); test: LTEA_HepaRG_GADD45A: Life Technologies and Expression Analysis (LTEA) Assay for growth arrest and DNA damage 45 (GADD45A) using HepaRG (AID 2283458); conditions: mRNA level, 48 h; actives raise or lower the signal
Outline: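 HepaRG, 48 h exposure, 8 conc. (top 100 uM, half-log steps), 0.5% DMSO vehicle, duplicates. Read-out: qRT-PCR mRNA level, housekeeping-normalized (ACTB/GAPDH/POLR2A). Curves fit bidirectionally vs DMSO baseline.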

[17] = read-out: Forkhead box O3 (FOXO3), FOXO3 (gene 2309); test: LTEA_HepaRG_FOXO3: Life Technologies and Expression Analysis (LTEA) Assay for Forkhead box O3 (FOXO3) using HepaRG (AID 2283459); conditions: mRNA level, 48 h; actives raise or lower the signal
Outline: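 Gene-expression endpoint: FOXO3 transcript level by qRT-PCR in HepaRG cultures treated 48 h with chemicals up to 100 uM (half-log, 0.5% DMSO vehicle).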

[18] = read-out: Cyclin D1 (CCND1), CCND1 (gene 595); test: LTEA_HepaRG_CCND1: Life Technologies and Expression Analysis (LTEA) Assay for Cyclin D1 (CCND1) using HepaRG (AID 2283451); conditions: mRNA level, 48 h; actives raise or lower the signal
Outline: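 Expression change is measured by qRT-PCR in HepaRG cells after 48 h treatment across eight concentrations topping at 100 uM, with duplicate wells and DMSO (0.5%) serving as baseline for bidirectional fitting.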

[19] = CEETOX_H295R_ESTRADIOL: CeeTox H295R High-throughput Steroidogenesis Assay for Estradiol (AID 2283440); conditions: actives raise or lower the signal;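 also: estradiol secreted into medium quantified by LC-MS/MS after dansyl derivatisation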
Outline: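 Readout is estradiol in conditioned medium, quantified by reverse-phase HPLC-MS/MS against a 7-point standard curve. Cells: H295R, forskolin-stimulated, then dosed 48 h in 0.1% DMSO; activity fitted in both directions relative to DMSO.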

[20] = CEETOX_H295R_ESTRONE: CeeTox H295R High-throughput Steroidogenesis Assay for Estrone (AID 2283441); conditions: actives raise or lower the signal;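 also: estrone secreted into medium measured by LC-MS/MS after dansyl derivatization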
Outline: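 Forskolin-stimulated H295R cells are treated 48 h with chemical, and estrone in the medium is measured by LC-MS/MS. Activity is fitted in both directions relative to DMSO controls, with chemicals diluted until MTT viability reaches at least 70%.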

Measured: AC50

Fatty acid synthase (Homo sapiens), sequence (P49327 whole entry, looked up): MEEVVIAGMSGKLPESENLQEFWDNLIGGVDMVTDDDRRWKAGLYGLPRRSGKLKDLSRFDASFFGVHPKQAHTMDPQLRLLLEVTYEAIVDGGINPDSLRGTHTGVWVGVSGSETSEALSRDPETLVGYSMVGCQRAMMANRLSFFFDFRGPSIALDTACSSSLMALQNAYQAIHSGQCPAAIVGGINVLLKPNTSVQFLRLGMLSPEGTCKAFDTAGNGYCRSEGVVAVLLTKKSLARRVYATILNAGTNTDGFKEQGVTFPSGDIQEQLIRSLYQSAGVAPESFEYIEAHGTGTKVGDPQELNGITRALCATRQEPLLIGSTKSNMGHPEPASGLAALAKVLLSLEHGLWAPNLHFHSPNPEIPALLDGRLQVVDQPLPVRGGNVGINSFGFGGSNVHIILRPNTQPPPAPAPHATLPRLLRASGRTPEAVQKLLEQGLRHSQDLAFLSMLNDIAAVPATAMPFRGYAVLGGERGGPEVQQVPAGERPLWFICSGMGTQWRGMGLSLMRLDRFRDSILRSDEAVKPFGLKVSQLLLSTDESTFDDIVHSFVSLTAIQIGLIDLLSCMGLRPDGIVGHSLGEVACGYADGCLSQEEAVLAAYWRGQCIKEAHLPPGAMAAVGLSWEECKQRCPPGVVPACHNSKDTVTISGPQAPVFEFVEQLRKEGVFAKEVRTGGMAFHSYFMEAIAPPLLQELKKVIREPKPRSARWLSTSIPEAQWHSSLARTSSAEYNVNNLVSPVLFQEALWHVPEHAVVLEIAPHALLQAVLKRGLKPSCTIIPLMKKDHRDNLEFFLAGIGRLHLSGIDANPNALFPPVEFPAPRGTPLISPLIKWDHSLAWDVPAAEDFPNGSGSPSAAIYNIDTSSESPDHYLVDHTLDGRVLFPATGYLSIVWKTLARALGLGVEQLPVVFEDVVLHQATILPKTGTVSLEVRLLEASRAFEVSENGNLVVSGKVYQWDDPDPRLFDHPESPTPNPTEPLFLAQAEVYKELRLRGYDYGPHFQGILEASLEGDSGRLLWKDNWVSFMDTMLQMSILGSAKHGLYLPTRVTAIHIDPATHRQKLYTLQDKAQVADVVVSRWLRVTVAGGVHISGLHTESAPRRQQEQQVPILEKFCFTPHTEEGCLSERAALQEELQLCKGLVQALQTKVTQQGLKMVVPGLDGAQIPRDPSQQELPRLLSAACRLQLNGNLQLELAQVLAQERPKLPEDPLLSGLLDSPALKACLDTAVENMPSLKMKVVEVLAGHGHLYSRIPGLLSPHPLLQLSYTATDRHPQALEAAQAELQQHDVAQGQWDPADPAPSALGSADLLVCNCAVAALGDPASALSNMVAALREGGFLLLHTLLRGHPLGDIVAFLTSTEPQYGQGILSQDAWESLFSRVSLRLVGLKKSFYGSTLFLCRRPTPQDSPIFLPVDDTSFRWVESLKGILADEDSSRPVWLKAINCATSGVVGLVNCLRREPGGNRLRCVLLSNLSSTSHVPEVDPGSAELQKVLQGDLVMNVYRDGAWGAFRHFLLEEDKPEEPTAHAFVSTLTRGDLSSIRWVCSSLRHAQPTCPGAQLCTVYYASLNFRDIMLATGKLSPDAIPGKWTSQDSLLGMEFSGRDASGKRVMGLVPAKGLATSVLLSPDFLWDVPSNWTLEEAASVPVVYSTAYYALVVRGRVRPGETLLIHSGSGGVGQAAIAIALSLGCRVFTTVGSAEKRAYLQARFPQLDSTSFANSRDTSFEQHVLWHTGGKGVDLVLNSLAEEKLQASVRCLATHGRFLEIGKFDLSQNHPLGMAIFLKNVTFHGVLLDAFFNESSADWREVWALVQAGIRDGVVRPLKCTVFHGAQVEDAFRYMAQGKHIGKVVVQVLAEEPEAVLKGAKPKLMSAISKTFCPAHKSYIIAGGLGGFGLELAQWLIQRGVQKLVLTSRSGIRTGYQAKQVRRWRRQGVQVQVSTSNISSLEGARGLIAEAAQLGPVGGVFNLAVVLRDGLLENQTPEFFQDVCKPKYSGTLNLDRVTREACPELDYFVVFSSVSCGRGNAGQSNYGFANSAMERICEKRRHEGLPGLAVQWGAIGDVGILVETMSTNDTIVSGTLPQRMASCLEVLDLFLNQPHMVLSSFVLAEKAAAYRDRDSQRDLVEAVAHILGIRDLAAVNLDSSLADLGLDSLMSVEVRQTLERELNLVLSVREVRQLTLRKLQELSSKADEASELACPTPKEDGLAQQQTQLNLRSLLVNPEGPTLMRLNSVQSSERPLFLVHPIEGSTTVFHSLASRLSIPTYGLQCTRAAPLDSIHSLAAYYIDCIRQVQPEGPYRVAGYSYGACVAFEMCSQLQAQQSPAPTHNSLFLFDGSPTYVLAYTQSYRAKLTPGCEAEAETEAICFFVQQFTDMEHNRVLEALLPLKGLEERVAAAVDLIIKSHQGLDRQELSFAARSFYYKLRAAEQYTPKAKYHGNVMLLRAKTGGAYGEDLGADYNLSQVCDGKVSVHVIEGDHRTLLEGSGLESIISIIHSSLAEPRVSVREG

Nc1ccc(Cl)cc1N
active: [5] 1.89 µM | [6] 13.3 µM | [7] 37.9 µM | [9] 11.4 µM | [10] 18.7 µM | [11] 23.1 µM | [12] 1.81 µM | [13] 33.1 µM | [14] 29.4 µM | [16] 13.3 µM | [17] 21.5 µM
inactive: [1] | [2] | [3] | [4] | [8] | [15]

Cc1ccc(N)c(N)c1
active: [12] 40.2 µM
inactive: [2] | [3] | [4] | [5] | [6] | [7] | [8] | [9] | [18] | [10] | [11] | [13] | [16] | [17]

O=C(Oc1ccc(Br)cc1)N1CCN2CCC1CC2
active: [4] 1.06 µM | [5] 1.3 µM | [7] 75.9 µM | [12] 65.1 µM
inactive: [2] | [3] | [6] | [8] | [9] | [10] | [11] | [13] | [16] | [17]

c1ccc(N=Nc2ccccc2)cc1
inactive: [2] | [3] | [6] | [7] | [8] | [9] | [10] | [11] | [13] | [16] | [17]
active: [12] 36.6 µM

CCCCCCCCCCCCCN1CC(C)OC(C)C1 (configuration not stated)
active: [4] 6.39 µM | [5] 8.46 µM | [12] 50 µM
inactive: [2] | [3] | [19] | [20] | [6] | [7] | [8] | [9] | [10] | [11] | [13] | [14] | [16] | [17]

CCC(C)c1ccc(O)cc1 (configuration not stated)
inactive: [2] | [3] | [4] | [5] | [6] | [7] | [8] | [9] | [18] | [10] | [11] | [12] | [13] | [14] | [16] | [17]

Cc1ccc(N=C=O)cc1N=C=O
active: [7] 15.9 µM | [9] 72.2 µM | [10] 19.7 µM | [11] 31.2 µM | [12] 40.4 µM
inactive: [2] | [3] | [4] | [5] | [6] | [8] | [18] | [13] | [14] | [16] | [17]

Oc1ccc2ccc3cccc4ccc1c2c34
inactive: [5] | [6] | [7] | [8] | [9] | [18] | [10] | [11] | [13] | [14] | [16] | [17]
active: [2] 25.5 µM | [3] 35.7 µM | [4] 12.9 µM | [12] 27.5 µM

O=P(OCCCl)(OCCCl)OCCCl
inactive: [2] | [3] | [4] | [5] | [6] | [7] | [8] | [9] | [18] | [10] | [11] | [13] | [14] | [16] | [17]
active: [12] 76 µM

CC(C)(O)c1cnn2c(-c3ccc(F)c(-c4c(F)cccc4C#N)c3)cnc2n1
inactive: [1] | [2] | [3] | [4] | [6] | [7] | [8] | [9] | [18] | [10] | [11] | [13] | [14] | [15] | [16] | [17]
active: [5] 0.251 µM | [12] 11.9 µM

[As]#[In]
inactive: [2] | [4] | [5] | [6] | [7] | [8] | [9] | [18] | [10] | [11] | [12] | [13] | [14] | [16] | [17]

O=C(Nc1ccccc1)c1ccccc1I
active: [4] 25.7 µM | [5] 7.28 µM | [7] 13.2 µM | [11] 50 µM | [12] 27.7 µM | [17] 14.6 µM
inactive: [1] | [2] | [3] | [19] | [20] | [6] | [8] | [9] | [10] | [13] | [14] | [15] | [16]

Nc1ccc(N=Nc2ccccc2)cc1
active: [3] 68.7 µM | [4] 12.8 µM | [5] 75.6 µM | [6] 13 µM | [7] 21.6 µM | [9] 11.2 µM | [10] 14.9 µM | [11] 19.1 µM | [12] 35.8 µM | [13] 20.8 µM | [14] 30.9 µM | [17] 18.4 µM
inactive: [2] | [19] | [20] | [16]
